# Data published in paper PMC11062922 (Nature Chemical Biology, 2023).
# Read-outs that look alike come from different tables or passages of the source.
# System: AAK1
# Details: read-out: apparent Kd, n = 1
substance,measurement,setting,value
Lestaurtinib,potency estimated from few doses,"compound concentrations:100 nM and 1000 nM (sheet 'Lestaurtinib' of Supplementary Table 1),run:Lestaurtinib_02339_R2,Plate:MR001",85.5 nM
same,potency estimated from few doses,"compound concentrations:100 nM and 1000 nM (sheet 'Lestaurtinib' of Supplementary Table 1),run:Lestaurtinib_02339_R3,Plate:MR001",53.3 nM
same,potency estimated from few doses,"compound concentrations:100 nM and 1000 nM (sheet 'Lestaurtinib' of Supplementary Table 1),run:Lestaurtinib_02364_R3,Plate:MR002",69.8 nM
same,potency estimated from few doses,"compound concentrations:100 nM and 1000 nM (sheet 'Lestaurtinib' of Supplementary Table 1),run:Lestaurtinib_02367_R1,Plate:MR003",65.4 nM
same,potency estimated from few doses,"compound concentrations:100 nM and 1000 nM (sheet 'Lestaurtinib' of Supplementary Table 1),run:Lestaurtinib_02367_R2,Plate:MR003",78.3 nM
same,potency estimated from few doses,"compound concentrations:100 nM and 1000 nM (sheet 'Lestaurtinib' of Supplementary Table 1),run:Lestaurtinib_02367_R3,Plate:MR003",77.2 nM
same,potency estimated from few doses,"compound concentrations:100 nM and 1000 nM (sheet 'Lestaurtinib' of Supplementary Table 1),run:Lestaurtinib_02381_R1,Plate:MR004",66.8 nM
same,potency estimated from few doses,"compound concentrations:100 nM and 1000 nM (sheet 'Lestaurtinib' of Supplementary Table 1),run:Lestaurtinib_02381_R3,Plate:MR004",45.5 nM
same,potency estimated from few doses,"compound concentrations:100 nM and 1000 nM (sheet 'Lestaurtinib' of Supplementary Table 1),run:Lestaurtinib_02407_R1,Plate:MR005",63.9 nM
same,potency estimated from few doses,"compound concentrations:100 nM and 1000 nM (sheet 'Lestaurtinib' of Supplementary Table 1),run:Lestaurtinib_02407_R2,Plate:MR005",53.3 nM
same,potency estimated from few doses,"compound concentrations:100 nM and 1000 nM (sheet 'Lestaurtinib' of Supplementary Table 1),run:Lestaurtinib_02407_R3,Plate:MR005",73.1 nM
same,potency estimated from few doses,"compound concentrations:100 nM and 1000 nM (sheet 'Lestaurtinib' of Supplementary Table 1),run:Lestaurtinib_02422_R2,Plate:MR006",18.9 nM
same,potency estimated from few doses,"compound concentrations:100 nM and 1000 nM (sheet 'Lestaurtinib' of Supplementary Table 1),run:Lestaurtinib_02422_R3,Plate:MR006",72.2 nM
same,potency estimated from few doses,"compound concentrations:100 nM and 1000 nM (sheet 'Lestaurtinib' of Supplementary Table 1),run:Lestaurtinib_02437_R2,Plate:MR007",69.6 nM
same,potency estimated from few doses,"compound concentrations:100 nM and 1000 nM (sheet 'Lestaurtinib' of Supplementary Table 1),run:Lestaurtinib_02438_R1,Plate:MR008",74.4 nM
same,potency estimated from few doses,"compound concentrations:100 nM and 1000 nM (sheet 'Lestaurtinib' of Supplementary Table 1),run:Lestaurtinib_02438_R2,Plate:MR008",72.4 nM
same,potency estimated from few doses,"compound concentrations:100 nM and 1000 nM (sheet 'Lestaurtinib' of Supplementary Table 1),run:Lestaurtinib_02443_R1,Plate:MR009",59.8 nM
same,potency estimated from few doses,"compound concentrations:100 nM and 1000 nM (sheet 'Lestaurtinib' of Supplementary Table 1),run:Lestaurtinib_02443_R2,Plate:MR009",72.4 nM
same,potency estimated from few doses,"compound concentrations:100 nM and 1000 nM (sheet 'Lestaurtinib' of Supplementary Table 1),run:Lestaurtinib_02473_R1,Plate:MR010",56.2 nM
same,potency estimated from few doses,"compound concentrations:100 nM and 1000 nM (sheet 'Lestaurtinib' of Supplementary Table 1),run:Lestaurtinib_02473_R3,Plate:MR010",40.1 nM
same,potency estimated from few doses,"compound concentrations:100 nM and 1000 nM (sheet 'Lestaurtinib' of Supplementary Table 1),run:Lestaurtinib_02482_R1,Plate:MR011",62.4 nM
same,potency estimated from few doses,"compound concentrations:100 nM and 1000 nM (sheet 'Lestaurtinib' of Supplementary Table 1),run:Lestaurtinib_02482_R2,Plate:MR011",81.9 nM
same,potency estimated from few doses,"compound concentrations:100 nM and 1000 nM (sheet 'Lestaurtinib' of Supplementary Table 1),run:Lestaurtinib_02482_R3,Plate:MR011",69.5 nM
same,potency estimated from few doses,"compound concentrations:100 nM and 1000 nM (sheet 'Lestaurtinib' of Supplementary Table 1),run:Lestaurtinib_02487_R1,Plate:MR012",45.5 nM
same,potency estimated from few doses,"compound concentrations:100 nM and 1000 nM (sheet 'Lestaurtinib' of Supplementary Table 1),run:Lestaurtinib_02487_R2,Plate:MR012",64.8 nM
same,potency estimated from few doses,"compound concentrations:100 nM and 1000 nM (sheet 'Lestaurtinib' of Supplementary Table 1),run:Lestaurtinib_02487_R3,Plate:MR012",70.8 nM
same,potency estimated from few doses,"compound concentrations:100 nM and 1000 nM (sheet 'Lestaurtinib' of Supplementary Table 1),run:Lestaurtinib_02496_R1,Plate:MR013",93.7 nM
same,potency estimated from few doses,"compound concentrations:100 nM and 1000 nM (sheet 'Lestaurtinib' of Supplementary Table 1),run:Lestaurtinib_02496_R2,Plate:MR013",80.9 nM
same,potency estimated from few doses,"compound concentrations:100 nM and 1000 nM (sheet 'Lestaurtinib' of Supplementary Table 1),run:Lestaurtinib_02566_R1,Plate:MR014",85.4 nM
same,potency estimated from few doses,"compound concentrations:100 nM and 1000 nM (sheet 'Lestaurtinib' of Supplementary Table 1),run:Lestaurtinib_02566_R2,Plate:MR014",74.9 nM
same,potency estimated from few doses,"compound concentrations:100 nM and 1000 nM (sheet 'Lestaurtinib' of Supplementary Table 1),run:Lestaurtinib_02572_R1,Plate:MR015",46 nM
same,potency estimated from few doses,"compound concentrations:100 nM and 1000 nM (sheet 'Lestaurtinib' of Supplementary Table 1),run:Lestaurtinib_02572_R2,Plate:MR015",79.8 nM
same,potency estimated from few doses,"compound concentrations:100 nM and 1000 nM (sheet 'Lestaurtinib' of Supplementary Table 1),run:Lestaurtinib_02572_R3,Plate:MR015",95.8 nM
same,potency estimated from few doses,"compound concentrations:100 nM and 1000 nM (sheet 'Lestaurtinib' of Supplementary Table 1),run:Lestaurtinib_02577_R1,Plate:MR016",58.2 nM
same,potency estimated from few doses,"compound concentrations:100 nM and 1000 nM (sheet 'Lestaurtinib' of Supplementary Table 1),run:Lestaurtinib_02577_R2,Plate:MR016",52.8 nM
same,potency estimated from few doses,"compound concentrations:100 nM and 1000 nM (sheet 'Lestaurtinib' of Supplementary Table 1),run:Lestaurtinib_02577_R3,Plate:MR016",59.6 nM
same,potency estimated from few doses,"compound concentrations:100 nM and 1000 nM (sheet 'Lestaurtinib' of Supplementary Table 1),run:Lestaurtinib_02584_R1,Plate:MR017",83.9 nM
same,potency estimated from few doses,"compound concentrations:100 nM and 1000 nM (sheet 'Lestaurtinib' of Supplementary Table 1),run:Lestaurtinib_02584_R2,Plate:MR017",61 nM
same,potency estimated from few doses,"compound concentrations:100 nM and 1000 nM (sheet 'Lestaurtinib' of Supplementary Table 1),run:Lestaurtinib_02584_R3,Plate:MR017",88.2 nM
same,potency estimated from few doses,"compound concentrations:100 nM and 1000 nM (sheet 'Lestaurtinib' of Supplementary Table 1),run:Lestaurtinib_02601_R1,Plate:MR018",68.7 nM
same,potency estimated from few doses,"compound concentrations:100 nM and 1000 nM (sheet 'Lestaurtinib' of Supplementary Table 1),run:Lestaurtinib_02601_R3,Plate:MR018",47.3 nM
same,potency estimated from few doses,"compound concentrations:100 nM and 1000 nM (sheet 'Lestaurtinib' of Supplementary Table 1),run:Lestaurtinib_02606_R1,Plate:MR019",69.9 nM
